“And” between values parts separate entries of the source, which are not always exact repeats. Equal values may be shown once. Among all 5,500 compounds or so, about 2,000 (36%) were called active. Roughly 18% stayed inconclusive and do not appear here. Cut-off read from the data, not from the text of the source: active = normalized growth mostly below about 0.91 (no sharp cut-off); inconclusive = no clear call, values can overlap the other calls; inactive = mostly above about 0.92. The list shows a part of the results.
Test: chemical genetic growth profiling, strain panel (AID 1159580);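 note: tested at 20 µM; growth read once vehicle control cultures reached saturation at 30 °C; 1 = growth at the plate median or of vehicle wells; lower values mean less growth of the strain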
Settings: S. cerevisiae deletion strains, growth OD

Measured: normalized growth

O=C(O)C1(O)C[C@@H](O)C(O)[C@H](O)C1 (stereo partly drawn)
inactive: locus YAL021C, strain ccr4, stronger effect = lower value 0.984 | locus YAL026C, strain drs2, stronger effect = lower value 0.985 | locus YAL030W, strain snc1, stronger effect = lower value 0.987 | locus YBL061C, strain skt5, stronger effect = lower value 0.968 | locus YBR009C, strain hhf1, stronger effect = lower value 1 | locus YBR021W, strain FUR4, stronger effect = lower value 1.01 | locus YBR023C, strain chs3, stronger effect = lower value 0.97 | locus YBR171W, strain sec66, stronger effect = lower value 0.983 | locus YBR229C, strain ROT2, stronger effect = lower value 1 | locus YBR231C, strain swc5, stronger effect = lower value 0.983 | locus YBR279W, strain paf1, stronger effect = lower value 0.985 | locus YCL011C, strain gbp2, stronger effect = lower value 0.978 | locus YCL016C, strain dcc1, stronger effect = lower value 0.973 | locus YCL029C, strain bik1, stronger effect = lower value 1.03 | locus YCL069W, strain vba3, stronger effect = lower value 0.988 | locus YCR088W, strain abp1, stronger effect = lower value 0.979 | locus YDL005C, strain med2, stronger effect = lower value 0.957 | locus YDL035C, strain GPR1, stronger effect = lower value 0.99 | locus YDL040C, strain nat1, stronger effect = lower value 0.979 | locus YDL074C, strain BRE1, stronger effect = lower value 1.04 | locus YDL101C, strain DUN1, stronger effect = lower value 1.01 | locus YDL185W, strain tfp1, stronger effect = lower value 1.02 | locus YDL192W, strain arf1, stronger effect = lower value 1.02 | locus YDR001C, strain nth1, stronger effect = lower value 0.975 | locus YDR069C, strain doa4, stronger effect = lower value 0.993 | locus YDR101C, strain arx1, stronger effect = lower value 1.02 | locus YDR137W, strain rgp1, stronger effect = lower value 0.996 | locus YDR150W, strain NUM1, stronger effect = lower value 1.01 | locus YDR159W, strain sac3, stronger effect = lower value 1 | locus YDR162C, strain NBP2, stronger effect = lower value 1.02 | locus YDR195W, strain ref2 0.959 | locus YDR297W, strain sur2, stronger effect = lower value 0.995 | locus YDR318W, strain mcm21, stronger effect = lower value 0.997 | locus YDR334W, strain swr1, stronger effect = lower value 0.962 | locus YDR335W, strain msn5, stronger effect = lower value 0.978 | locus YDR388W, stronger effect = lower value 1.01 | locus YDR392W, strain spt3, stronger effect = lower value 0.994 | locus YDR502C, strain sam2, stronger effect = lower value 1.01 | locus YEL003W, strain gim4, stronger effect = lower value 0.983 | locus YEL037C, strain rad23, stronger effect = lower value 0.98 | locus YEL061C, strain CIN8 (second series), stronger effect = lower value 0.98 | locus YEL061C, strain CIN8, stronger effect = lower value 1.01 | locus YER015W, strain faa2, stronger effect = lower value 0.975 | locus YER016W, strain bim1, stronger effect = lower value 0.967 | locus YER110C, stronger effect = lower value 1.02 | locus YER111C, strain swi4, stronger effect = lower value 0.966 | locus YER155C, strain BEM2 (second series), stronger effect = lower value 0.969 | locus YER155C, strain BEM2, stronger effect = lower value 1 | locus YER167W, strain BCK2, stronger effect = lower value 0.996 | locus YFR010W, strain ubp6, stronger effect = lower value 0.992 | locus YGL078C, strain dbp3, stronger effect = lower value 0.998 | locus YGL086W, strain mad1, stronger effect = lower value 1.05 | locus YGL167C, strain pmr1, stronger effect = lower value 0.976 | locus YGL173C, strain kem1, stronger effect = lower value 0.973 | locus YGL227W, strain vid30, stronger effect = lower value 0.979 | locus YGL240W, strain doc1, stronger effect = lower value 0.975 | locus YGL248W, strain PDE1, stronger effect = lower value 1 | locus YGL253W, strain hxk2, stronger effect = lower value 0.989 | locus YGR135W, strain pre9, stronger effect = lower value 1.01 | locus YGR229C, strain SMI1, stronger effect = lower value 1.02 | locus YGR252W, strain gcn5, stronger effect = lower value 0.954 | locus YHR013C, strain ard1, stronger effect = lower value 0.964 | locus YHR027C, strain rpn1, stronger effect = lower value 0.994 | locus YHR030C, strain SLT2, stronger effect = lower value 1.01 | locus YHR079C, strain IRE1 (second series), stronger effect = lower value 1.01 | locus YHR079C, strain IRE1, stronger effect = lower value 1 | locus YHR094C, strain hxt1, stronger effect = lower value 1.01 | locus YHR129C, strain ARP1, stronger effect = lower value 1.01 | locus YHR142W, strain chs7, stronger effect = lower value 0.982 | locus YHR200W, strain rpn10, stronger effect = lower value 1.01 | locus YIL066C, strain RNR3, stronger effect = lower value 1.01 | locus YIL073C, strain SPO22, stronger effect = lower value 1.06 | locus YIL125W, strain kgd1, stronger effect = lower value 1.02 | locus YIR030C, strain dcg1, stronger effect = lower value 1.01 | locus YJL092W, strain hpr5, stronger effect = lower value 0.979 | locus YJL095W, strain BCK1 (second series), stronger effect = lower value 0.997 | locus YJL095W, strain BCK1, stronger effect = lower value 0.993 and 1 | locus YJL115W, strain asf1, stronger effect = lower value 0.974 | locus YJL129C, strain trk1, stronger effect = lower value 0.984 | locus YJL134W, strain LCB3, stronger effect = lower value 1.01 | locus YJL154C, strain vps35, stronger effect = lower value 0.971 | locus YJL164C, strain tpk1, stronger effect = lower value 0.981 | locus YJL166W, strain qcr8, stronger effect = lower value 1.01 | locus YJL168C, strain set2, stronger effect = lower value 1.01 | locus YJL187C, strain SWE1 (second series), stronger effect = lower value 1.01 | locus YJL187C, strain SWE1, stronger effect = lower value 0.98 | locus YJR043C, strain POL32, stronger effect = lower value 1.01 | locus YJR066W, strain TOR1, stronger effect = lower value 0.957 | locus YKL009W, strain mrt4, stronger effect = lower value 1.01 | locus YKL068W, stronger effect = lower value 1.01 | locus YKL085W, strain MDH1 (second series), stronger effect = lower value 1.01 | locus YKL085W, strain MDH1, stronger effect = lower value 1.01 | locus YKL160W, strain elf1, stronger effect = lower value 0.978 | locus YKR001C, strain vps1, stronger effect = lower value 1.04 | locus YKR026C, strain gcn3, stronger effect = lower value 0.986 | locus YKR091W, strain srl3, stronger effect = lower value 0.986 | locus YLL001W, strain dnm1, stronger effect = lower value 0.962 | locus YLL026W, stronger effect = lower value 0.978 | locus YLL041C, strain sdh2, stronger effect = lower value 1 | locus YLR027C, strain aat2, stronger effect = lower value 0.981 | locus YLR039C, strain RIC1, stronger effect = lower value 1.07 | locus YLR058C, strain SHM2, stronger effect = lower value 1.01 | locus YLR102C, strain apc9, stronger effect = lower value 1.01 | locus YLR113W, strain HOG1, stronger effect = lower value 1.02 | locus YLR221C, strain rsa3, stronger effect = lower value 0.987 | locus YLR258W, strain gsy2, stronger effect = lower value 0.973 | locus YLR262C, strain YPT6 (second series), stronger effect = lower value 1.04 | locus YLR262C, strain YPT6, stronger effect = lower value 1.1 | locus YLR268W, strain sec22, stronger effect = lower value 1.04 | locus YLR320W, strain mms22, stronger effect = lower value 0.974 | locus YLR330W, strain CHS5, stronger effect = lower value 1 | locus YLR342W, strain FKS1 (second series), stronger effect = lower value 1.01 | locus YLR342W, strain FKS1, stronger effect = lower value 0.976 | locus YLR357W, strain rsc2, stronger effect = lower value 0.995 | locus YLR370C, strain arc18, stronger effect = lower value 0.992 | locus YLR371W, strain rom2, stronger effect = lower value 1.02 | locus YLR384C, strain iki3, stronger effect = lower value 0.983 | locus YLR418C, strain cdc73, stronger effect = lower value 1.01 | locus YML016C, strain PPZ1, stronger effect = lower value 1.01 | locus YML032C, strain rad52, stronger effect = lower value 0.989 | locus YML120C, strain ndi1, stronger effect = lower value 0.968 | locus YML124C, strain tub3, stronger effect = lower value 1.01 | locus YMR058W, strain fet3, stronger effect = lower value 0.964 | locus YMR078C, strain ctf18, stronger effect = lower value 1.02 | locus YMR125W, strain sto1, stronger effect = lower value 0.972 | locus YMR129W, stronger effect = lower value 0.976 | locus YMR205C, strain PFK2, stronger effect = lower value 0.984 | locus YMR223W, strain ubp8, stronger effect = lower value 1 | locus YMR231W, strain pep5, stronger effect = lower value 0.972 | locus YMR263W, strain SAP30, stronger effect = lower value 1.01 | locus YMR307W, strain GAS1, stronger effect = lower value 0.994 | locus YNL067W, strain RPL9B, stronger effect = lower value 1.01 | locus YNL071W, strain lat1, stronger effect = lower value 0.989 | locus YNL183C, strain NPR1, stronger effect = lower value 0.953 | locus YNL209W, strain ssb2, stronger effect = lower value 0.983 | locus YNL233W, strain BNI4, stronger effect = lower value 1.01 | locus YNL248C, strain rpa49, stronger effect = lower value 0.98 | locus YNL250W, strain rad50, stronger effect = lower value 1.02 | locus YNL271C, strain bni1, stronger effect = lower value 1.02 | locus YNL298W, strain CLA4, stronger effect = lower value 1.02 | locus YNL307C, strain MCK1, stronger effect = lower value 1.02 | locus YNL322C, strain KRE1 (second series), stronger effect = lower value 0.969 | locus YNR049C, strain mso1, stronger effect = lower value 0.963 | locus YNR052C, strain pop2, stronger effect = lower value 0.999 | locus YOL012C, strain htz1 0.956 | locus YOL147C, strain pex11, stronger effect = lower value 1.02 | locus YOR001W, strain rrp6, stronger effect = lower value 1 | locus YOR061W, strain CKA2, stronger effect = lower value 1.01 | locus YOR069W, strain VPS5, stronger effect = lower value 1.01 | locus YOR070C, strain gyp1, stronger effect = lower value 0.962 | locus YOR080W, strain dia2, stronger effect = lower value 0.972 | locus YOR083W, strain WHI5, stronger effect = lower value 0.981 | locus YOR106W, strain vam3, stronger effect = lower value 1 | locus YOR136W, strain idh2, stronger effect = lower value 1.03 | locus YOR144C, strain elg1, stronger effect = lower value 1.02 | locus YOR184W, strain ser1, stronger effect = lower value 1.01 | locus YOR231W, strain MKK1, stronger effect = lower value 0.997 | locus YOR265W, strain rbl2, stronger effect = lower value 0.989 | locus YOR270C, strain vph1, stronger effect = lower value 1.03 | locus YOR290C, strain snf2, stronger effect = lower value 0.992 | locus YOR316C, strain cot1, stronger effect = lower value 1.01 | locus YPL051W, strain arl3, stronger effect = lower value 0.992 | locus YPL055C, strain LGE1, stronger effect = lower value 1.01 | locus YPL078C, strain atp4, stronger effect = lower value 0.982 | locus YPL106C, strain sse1, stronger effect = lower value 0.961 | locus YPL240C, strain hsp82, stronger effect = lower value 1.01 | locus YPL241C, strain CIN2, stronger effect = lower value 1.02 | locus YPL256C, strain CLN2, stronger effect = lower value 0.992 | locus YPR119W, strain clb2, stronger effect = lower value 1.01 | locus YPR141C, strain kar3, stronger effect = lower value 1.01 | locus YPR163C, strain tif3, stronger effect = lower value 1.03 | locus YPR167C, strain met16, stronger effect = lower value 1.01 | strain wtn01, stronger effect = lower value 1.05
